TMEM16A inh: inhibitors of mouse TMEM16A calcium-activated chloride channel | Q8BHY3 | HEK293 TMEM16A/YFP iodide influx fluorescence, ionomycin | normalized B-score (activity score, 25-100; higher = stronger inhibition) at 10 µM | 310,000 compounds, 1.2% hits | AID 588511;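 active = ratio plate-corrected score three or more library SD toward inhibition, starting fluorescence score within five deviations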;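 also: score derived from kinetic fluorescence span divided by baseline fluorescence per well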
MEKK2mut PB1 HTS: signal of MEK5 binding to mutant human MEKK2 PB1 domain | percent response, % at 10 µM | 290,000 compounds, 0.35% hits | bead flow cytometry, Alexa488-MEK5 binding to MEKK2 mutant | AID 1530; in the data active = percent response above about 24%, passing the limit was not always enough
TMEM16A act: activators or potentiators of mouse TMEM16A chloride channel. Q8BHY3. HEK293 TMEM16A/YFP-H148Q/I152L, iodide quench fluorescence; hits give low values. B-score at 10 µM. 340,000 compounds, 0.3% hits. AID 623877;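 active = fluorescence-ratio B-score plate-corrected deviation score at least 3 library SD below zero, with starting fluorescence score within 5 deviations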;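 also: channel opened by trigger with iodide after compound preincubation; score built on the fluorescence ratio of max minus min over baseline; more negative score means more quench and so TMEM16A activation or potentiation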
NTR1 agonist: activates human neurotensin receptor 1; 330,000 compounds, 0.17% hits; activation, % at 20 µM; NTR1-U2OS beta-arrestin-GFP spot imaging, agonist mode;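 active = activation at or above 40% of the spot to cytoplasm intensity ratio, with at least 20 cells analyzed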;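 also: 0% = DMSO without peptide and 100% = 100 nM NTR1 peptide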
Target sequence (P30989 whole entry, looked up): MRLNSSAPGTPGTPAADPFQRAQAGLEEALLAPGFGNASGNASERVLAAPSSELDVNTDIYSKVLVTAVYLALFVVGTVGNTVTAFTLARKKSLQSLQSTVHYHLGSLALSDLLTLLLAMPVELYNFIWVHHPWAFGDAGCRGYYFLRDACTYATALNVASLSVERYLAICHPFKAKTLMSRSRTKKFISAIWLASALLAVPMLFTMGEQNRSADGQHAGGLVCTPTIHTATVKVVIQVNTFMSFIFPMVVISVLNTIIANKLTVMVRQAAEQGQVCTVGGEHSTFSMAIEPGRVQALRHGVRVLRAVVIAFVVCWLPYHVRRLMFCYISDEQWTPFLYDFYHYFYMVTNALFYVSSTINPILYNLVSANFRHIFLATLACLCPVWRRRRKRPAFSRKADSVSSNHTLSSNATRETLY
MEKK3 PB1 HTS: modulators (inhibitors or enhancers) of MEK5 binding to human MEKK3 PB1 domain; bead-based flow cytometry, Alexa488-MEK5 binding to MEKK3; actives lie on both sides; 0 = blocked by unlabeled MEK5, 100 = vehicle; binding response (% of control), % at 10 µM; 290,000 compounds, 1.4% hits; AID 1529;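 active = binding response more than 3 SD above or below the average of its plate-row segment, actives on both sides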;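 also: Alexa488 bead fluorescence after subtracting the streptavidin-only scavenger bead signal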
MEKK2wt PB1 HTS: raises or lowers MEK5 binding to wildtype human MEKK2 PB1 domain | Q9Y2U5 | bead flow cytometry, Alexa488-MEK5 binding to MEKK2 WT; actives lie on both sides | binding response (% of control), % at 10 µM | 290,000 compounds, 1.1% hits; in the data active = binding response below about 67% or above about 130%
MEKK2wt confirm: raises or lowers MEK5 binding to wildtype human MEKK2, retest | shares compounds with MEKK3 PB1 HTS | bead flow cytometry, Alexa488-MEK5 binding to MEKK2 WT; actives lie on both sides | binding response (% of control), % at 10 µM | 5,900 compounds, 2.4% hits; in the data active = binding response below about 16% or above about 210%; inactive = in between
MEKK2mut-MEK5: signal of MEK5 binding to mutant human MEKK2, retest | shares compounds with MEKK3 PB1 HTS | bead flow cytometry, Alexa488-MEK5 binding to MEKK2 mutant | percent response, % at 10 µM | 5,900 compounds, 2% hits; in the data active = percent response mostly above about 71%, no sharp cut-off; inactive = mostly below about 38%;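 also: higher means compound restores mutant binding toward wildtype level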
MEKK3 confirm: confirmation of inhibitors of MEK5 binding to human MEKK3 | shares compounds with MEKK3 PB1 HTS | bead flow cytometry, Alexa488-MEK5 binding to MEKK3; hits give low values | binding response (% of control), % at 10 µM | 5,900 compounds, 1.8% hits;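 active = binding response below 72% of control, or above a set upper limit, though filed actives all read lower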;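 also: 100% = DMSO only wells and 0% = binding blocked by excess unlabeled MEK5; lower values mean stronger disruption of MEK5 binding to MEKK3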
Numbers without * were called inactive; i = inactive; / = no result shown; [ ] = remark or other dose. A selection: hits, their analogues and other compounds. The true share with any hit is near 3.4%.

SMILES	TMEM16A inh	MEKK2mut PB1 HTS	TMEM16A act	NTR1 agonist	MEKK3 PB1 HTS	MEKK2wt PB1 HTS	MEKK2wt confirm	MEKK2mut-MEK5	MEKK3 confirm
COc1cccc(CNCc2ccc(OC)cc2OC)c1	i	9	i	2	102	107	/	/	/
Cc1cccc(C)c1NC(=O)Cn1nnc(-c2ccc(CN3CCC(C)CC3)cc2)n1	i	6	i	0	144*	137	99	4	98
Cc1ccc(C23CC4CC(CC(CN)(C4)C2)C3)cc1	/	7	i	/	107	122	/	/	/
O=C(NCCCN1CCCC1=O)c1cc(-c2cccnc2)nc2ccc(Cl)cc12	i	-15	i	0	70*[inhibitor]	78	79	-15	73
CCC(C)NC(=O)Cn1c(-c2ccccc2)cc(C(C)=O)c1C (stereo unspecified)	i	1	i	0	97	99	/	/	/
COC(=O)c1ccc(NC(=O)COC(=O)C2=NN(c3ccccc3)C(=O)CC2)cc1	/	/	i	0	/	/	/	/	/
CCCCCc1cc(=O)oc2c(C(CCN3CCCCC3)c3ccc4c(c3)OCO4)c(OC)cc(OC)c12 (stereo unspecified)	i	50*	i	16	110	203*	226*	73*	108
OCCNC(=S)NCCc1ccccc1	i	0	i	0	132*	109	100	0	100
CSc1ccc(C(=O)C2CCCN(S(=O)(=O)N(C)C)C2)cc1 (stereo unspecified)	i	1	i	2	102	99	/	/	/
Cc1ccc(C)c(NC(=S)NNC(=O)c2csc(C)c2C)c1	i	1	i	0	2.0*[inhibitor]	2.0*[inhibitor]	104	-2	105
Cc1csc(SCc2ccccc2C(=O)O)n1	i	-14	i	1	3.0*[inhibitor]	3.0*[inhibitor]	100	2	102
CCOc1cc(CNCCSc2nnnn2C)cc(Br)c1OCc1ccccc1F	i	11	i	5	106	136*	135	17	108
Cc1nn(-c2ccccc2)c(Cl)c1/C=N/NC(=O)c1[nH]ncc1Br	i	2	i	3	103	100	/	/	/
COc1ccccc1C(=O)C1CCCN(C(=O)c2cccnc2SC)C1 (stereo unspecified)	i	541*	i	-1	128*	632*	100	-1	99
O=C(Nc1cccc(C(F)(F)F)c1)C(SCCO)c1ccccc1 (stereo unspecified)	i	0	i	4	131*	105	53	-28	59*
Cc1ccccc1S(=O)(=O)Cc1ccc(C(=O)O)o1	i	-13	i	1	80*[inhibitor]	82	107	14	108
Cc1ccc(C(=O)N[C@H](C(=O)OCC(=O)NC2CCS(=O)(=O)C2)C(C)C)cc1 (stereo partly specified)	i	0	i	0	132*	110	105	17	103
CC(C)(C)c1ccc(/C=C/C(=O)c2ccc(NC3=NCCCS3)cc2)cc1	i	32	i	8	109	139*	149	21	105
Clc1ccc(-c2nc(C3CCCCC3)no2)cc1	i	6	i	1	107	106	/	/	/
Cc1ccc2c(C(=O)CN3CCCCC3CCO)c(C)[nH]c2c1 (stereo unspecified)	i	0	i	0	101	101	/	/	/
O=C(CN1C(=O)NC2(CCCC2)C1=O)N1CCN(c2ccccc2O)CC1	i	/	i	0	/	/	/	/	/
COc1ccc(N2CCC(CNC(=O)Nc3ccc(Cl)cc3)C2)cc1 (stereo unspecified)	i	7	i	8	141*	142	106	2	100
CN(C)CCCN1c2ccc([N+](=O)[O-])cc2CCc2cc([N+](=O)[O-])ccc21	i	14	i	2	111	150*	113	6	104
CCCN(Cc1cc2cc(C)ccc2[nH]c1=O)C(=O)c1cccc([N+](=O)[O-])c1	i	24	i	2	130*	127	102	-11	94
C#CCOCCOCCOCCNc1nc(N2CCOCC2)nc(N2CCN(C(=O)[C@H](CCCCN)n3cc([C@@H](N)CC(C)C)nn3)CC2)n1	i	12	i	-3	107	118	/	/	/
SMILES	TMEM16A inh	MEKK2mut PB1 HTS	TMEM16A act	NTR1 agonist	MEKK3 PB1 HTS	MEKK2wt PB1 HTS	MEKK2wt confirm	MEKK2mut-MEK5	MEKK3 confirm
O=C(NC(=S)N1CCOCC1)C12CCC3CC(CC(C3)C1)C2	i	2	i	2	134*	99	96	-4	100
COc1ccc(/C=N/N2CCN(c3ccc(Cl)cc3)CC2)cc1O	i	5	i	3	104	101	/	/	/
CCOC(=O)Cc1csc(SCC(=O)Nc2cc(Cl)ccc2Oc2ccccc2)n1	i	-4	i	2	101	99	/	/	/
Cn1c(SCC(=O)NCc2cccs2)nnc1-c1ccc(O)cc1	i	-11	i	0	93	82	/	/	/
CCOC(=O)C1CCN(S(=O)(=O)c2ccc(-c3ccccn3)s2)CC1	i	25	i	0	130*	129	99	-3	101
Cc1cc(C(=O)C(=O)NC(C)C)c(C)n1-c1ccc([N+](=O)[O-])cc1	i	-3	i	-1	80*[inhibitor]	89	99	-2	100
O=C(NCCc1ccc(Cl)cc1)C1CCC(CNc2nc(=S)[nH]c3ccccc23)CC1 (stereo unspecified)	i	-11	i	17	104	99	/	/	/
COc1ccc(CNC(=O)C2CCN(C(=O)c3ccc(F)cc3)CC2)cc1OC	/	/	i	3	/	/	/	/	/
Cc1cc(C)c(OCCCCCNCCO)c(C)c1	i	-17	i	2	12*[inhibitor]	22*[inhibitor]	107	2	103
NC(=NC(=O)c1ccccc1)N1N=CCC1c1ccccc1 (stereo unspecified)	i	0	i	0	101	100	/	/	/
COc1cc(C)c(C)cc1S(=O)(=O)N1CCCCC1c1cccnc1 (stereo unspecified)	i	3	-6*	0	102	103	/	/	/
CCCCCC1C(=O)N2C=C(c3ccccc3)c3ccccc3N2C1=O (stereo unspecified)	/	/	i	/	/	/	/	/	/
C=CCc1c(C)nc(C)nc1N/N=C/c1ccc([N+](=O)[O-])cc1	i	1	i	1	95	103	/	/	/
Cc1ccc(-n2ncc3c(N4CCCC4)ncnc32)c(C)c1	i	2	i	1	104	96	/	/	/

Screening results: PubChem BioAssay, several laboratories
